Measurements reported in PubChem BioAssay AID372 (MTDP, 2006).
Hit rate of the full screen: of about 100,000 compounds, about 770 (0.77%) were called active. The sample holds actives, similar compounds and a random draw of the others, so the mix is not that of the screen. Values without a mark were called inactive. No stated cut-off is given here; in the data, active means inhibition above about 50%; inactive means the rest.

Target: Gag-Pol polyprotein (Human immunodeficiency virus type 1 group M subtype B (isolate HXB2)) (UniProt P04585)
Assay: RNase H inhibition, HIV 1 Gag Pol polyprotein, FRET biochemical assay, screening (AID 372)
Conditions: HIV-1 RT RNase H, FRET RNA/DNA substrate fluorescence; at 10 µM; hits give high values

SMILES | inhibition
O=C1NC(=O)N(c2ccc(Br)cc2)C(=O)/C1=C/c1ccco1 | 12%
Cc1ccccc1N1C(=O)/C(=C/c2ccc(I)o2)C(=O)NC1=S | 18%
COc1ccc(/C=C2\SC(=S)N(CCC(=O)OC3CCCCC3)C2=O)cc1 | 4%
COc1ccc(N2C(=O)NC(=O)/C(=C\c3cc(I)c(OC)c(OC)c3)C2=O)cc1 | 7%
O=C(/C=C/c1ccco1)Nc1ccc2oc(-c3ccccc3)nc2c1 | 15%
O=S(=O)(c1ccc(-c2csc(Nc3ccc4c(c3)OCO4)n2)cc1)N1CCOCC1 | 8%
COc1ccc(NC(=O)C(=O)NCc2ccccn2)cc1 | 8%
CCOC(=O)C1=NN(c2ccccc2)C(=O)/C1=C\c1ccc(F)cc1 | 0%
COc1ccccc1NC(=O)CN(c1ccc(Cl)cc1Cl)S(=O)(=O)c1ccccc1 | 13%
CC1=C(C(=O)OC2CCCCCC2)C(c2ccc(C)cc2)NC(=O)N1 (stereo not drawn) | 36%
CCOC(=O)C1=C(C)N=c2s/c(=C\c3ccc(-c4ccc(Cl)c(Cl)c4)o3)c(=O)n2C1c1ccc(OC)cc1OC (stereo not drawn) | 10%
COc1ccc(/C=C/C(=O)NC(=S)Nc2ccc(S(=O)(=O)N=C(N)N)cc2)cc1 | 57% (active)
O=C1/C(=C/c2cccs2)SC(=S)N1CCCC(=O)N(Cc1ccccc1)c1ccccc1 | 50% (active)
O=C(NC1CCCCC1)c1cccc(C(F)(F)F)c1 | 11%
O=C1/C(=C\c2cc3c(cc2[N+](=O)[O-])OCO3)SC(=S)N1c1ccccc1 | 24%
Cc1ccc(SCCNC(=O)CN(c2ccccc2F)S(=O)(=O)c2ccccc2)cc1 | 10%
COc1ccc(NC(=O)/C=C/c2ccc(C)o2)cc1 | 21%
O=c1[nH]c(O)c(/C=C2\C=Nc3ccccc32)[nH]1 | 0%
COc1ccc(C(=O)Nc2ccc(-c3nc4cc(C)ccc4o3)cc2)cc1Br | 23%
Cn1c(-c2nc3ccccc3n2C)nc2ccccc21 | 13%
N#C/C(=C\c1ccc(Sc2ccccc2)o1)c1ccccc1 | 52% (active)
CCOc1cc(C=O)cc(Br)c1OCc1ccc([N+](=O)[O-])cc1 | 28%
CN1C(=O)/C(=C/c2ccc(O)c(O)c2)SC1=S | 83% (active)
Cc1ccccc1C(=O)NC(=S)Nc1ccc2c3c(cccc13)CC2 | 21%
COc1ccc2ccccc2c1/C=C1/SC(NC(C)=O)=NC1=O | 52% (active)
COc1ccc2c(c1)-c1c(ssc1=S)C(C)(C)N2C(=O)c1ccccc1OC | 60% (active)

SMILES | inhibition
COc1ccc(/C=C/C(=O)NC(=S)Nc2ccc(I)cc2)cc1 | 8%
COc1ccc(C(=O)Nc2ccc(NC(=O)c3ccccc3)cc2)cc1[N+](=O)[O-] | 23%
O=C(CCCN1C(=O)c2cccc3cccc(c23)C1=O)OCc1ccc2c(c1)OCO2 | 31%
O=C(N/N=C/c1sc2ccccc2c1Cl)c1ccncc1 | 16%
CC1=NN(c2nc(-c3ccc(Cl)cc3)cs2)C(=O)/C1=C\c1ccc2c(c1)OCO2 | 57% (active)
O=C(O)COc1ccc(N2C(=O)CCC2=O)cc1 | 12%
O=C(Nc1ccc(OCc2ccccc2)cc1)c1cccc2ccccc12 | 15%
Cc1ccc(N2C(=O)NC(=O)/C(=C/c3cn(CC(=O)Nc4ccccc4)c4ccccc34)C2=O)cc1 | 43%
Cc1ccc(-n2c(C)cc(C=C3C(=O)NC(=S)NC3=O)c2C)cc1C | 19%
CCOc1ccc(C(=O)NC(=S)Nc2ccc(Br)cn2)cc1Cl | 56% (active)
O=C(Nc1ccc2oc(-c3cccc4ccccc34)nc2c1)c1cc([N+](=O)[O-])ccc1Cl | 21%
Cc1ccc(-c2nc3ccccc3o2)cc1NC(=O)c1cccc(Cl)c1Cl | 43%
Cc1ccc([N+](=O)[O-])cc1NC(=O)c1cccc2c1C(=O)c1ccccc1-2 | 0%
N#Cc1c(-c2ccc(Br)cc2)cc(-c2ccc3c(c2)OCO3)c(C#N)c1N | 48%
Cc1ccc(NC(=O)C(=NNc2ccccc2)C(=O)Nc2ccc(C)cc2)cc1 | 0%
O=C(Cc1csc(-c2ccccc2)n1)Nc1nccs1 | 0%
CC1CCN(C(=O)CCCN2C(=O)c3cccc4cccc(c34)C2=O)CC1 | 56% (active)
CCSc1nnc(NC(=O)c2ccc(Cl)cc2)s1 | 4%
COc1ccc(/C=C/C(=O)Nc2c(C(C)C)cccc2C(C)C)cc1Br | 7%
CCOc1ccccc1C(=O)Nc1cccc(OC)c1 | 11%
CCSc1nc2c(C)c(O)c(C)cc2[nH]1 | 0%
Cc1cccc(NC(=O)/C(C#N)=C\c2cc(C)n(-c3ccc(C)c(C)c3)c2C)c1 | 10%
Oc1ccc(Cl)cc1-c1cc(-c2ccc(Cl)cc2)n[nH]1 | 0%
Cc1ccc(S(=O)(=O)Nc2ccc(S(=O)(=O)N3CCOCC3)cc2)cc1[N+](=O)[O-] | 0%
CCOC(=O)c1c(NC(=O)CN2C(=O)S/C(=C\c3ccccc3)C2=O)sc2c1CCCC2 | 10%
Cc1cn(C(=O)C(C)N2C(=O)c3ccccc3C2=O)c(C)n1 (stereo not drawn) | 53% (active)

SMILES | inhibition
C=C(C)C(C)(C#CCN1CCCCC1)OC(C)=O (stereo not drawn) | 8%
O=C(/C=C/c1ccc(-c2ccccc2Cl)o1)c1ccc(F)cc1 | 47%
CC(=O)N(C)c1ccc(NC(=O)/C=C/c2cccc3ccccc23)cc1 | 53% (active)
O=[N+]([O-])c1ccc(NC(=S)Nc2ccccc2)c(O)c1 | 2%
O=C(Nc1ccc(F)cc1F)c1sc2ccccc2c1Cl | 16%
S=C(NCCC(c1ccccc1)c1ccccc1)Nc1ccc(Cl)cc1Cl | 12%
O=C(COC(=O)c1ccc2c(c1)OCCO2)c1ccc(-c2ccccc2)cc1 | 14%
Cc1ccc2nc(-c3ccc(C)c(NC(=S)NC(=O)c4cccc(Br)c4)c3)oc2c1 | 22%
CC(=O)c1ccc(NC(=O)c2ccccc2Cl)cc1 | 2%
COc1cc(C(=S)N2CCCCC2)ccc1O | 0%
Cc1cccc(-c2nc3cc(NC(=O)Cc4ccccc4)ccc3o2)c1 | 12%
CCOC(=O)c1sc(N/N=C/c2ccccc2O)nc1C | 58% (active)
COc1ccccc1CC(=O)Nc1cccc(C)c1 | 0%
CCN(CC)c1ccc(C=Nc2ccccc2C(=O)Nc2ccccc2)c(O)c1 | 5%
Cc1ccc([N+](=O)[O-])cc1NC(=O)COc1ccc(Cl)cc1C | 13%
CCCC1=C(C(=O)OCC)C(c2cccs2)C(C#N)=C(N)O1 (stereo not drawn) | 56% (active)
COc1ccccc1C1NC(=O)NC(C)=C1C(=O)OC(C)C (stereo not drawn) | 8%
O=C(Cn1cc(/C=C2/C(=O)NC(=S)N(c3cccc(Cl)c3)C2=O)c2ccccc21)Nc1ccccc1 | 55% (active)
O=C(c1nn2c(C(F)(F)F)cc(-c3cccs3)nc2c1Br)N1CCOCC1 | 0%
COc1cc(/C=C2/SC(=S)NC2=O)cc(Cl)c1OS(=O)(=O)c1ccc(C)cc1 | 54% (active)
CCN(CC)CCCCCCOc1ccccc1OC | 8%
CCCCOC(=O)c1cccc(-c2ccc(/C=C3\C(=O)N(c4ccc(S(N)(=O)=O)cc4)N=C3C)o2)c1 | 39%
Cc1ccc2nc(-c3cccc(NC(=O)c4ccc5ccccc5c4)c3)oc2c1 | 38%
Cc1ccc2nc(-c3ccc(NC(=O)/C=C\c4ccccc4)cc3)oc2c1 | 40%
O=C(/C=C\Nc1ccccn1)c1ccc(Cl)cc1 | 9%
O=C1NC(=O)N(c2ccc(Cl)cc2)C(=O)/C1=C\C=C\c1ccccc1[N+](=O)[O-] | 14%

SMILES | inhibition
Cc1sc2nc(-c3ccc(Br)cc3)[nH]c(=O)c2c1C | 8%
COc1ccc(/C=N/NC(=S)Nc2cccc(C)c2)c2ccccc12 | 5%
COc1ccc2c(c1)c(=O)oc1cc(OCC(=O)c3ccc(F)cc3)ccc12 | 34%
O=C1/C(=C/c2ccc([N+](=O)[O-])cc2)C=C(c2ccccc2)N1c1ccc(O)cc1 | 54% (active)
O=C1NC(=O)N(c2cccc(F)c2)C(=O)/C1=C/c1cccn1-c1ccc(Cl)cc1 | 59% (active)
CC1=NNC(=O)/C1=C\c1cn(-c2ccccc2)nc1-c1ccc(Br)cc1 | 14%
COc1ccc(CNC(=O)C(=O)Nc2cc(C)ccc2OC)cc1 | 30%
O=C(COc1ccc(Br)cc1)Nc1ncc(S(=O)(=O)c2ccc([N+](=O)[O-])cc2)s1 | 19%
Cc1ccc(NC(=O)C(C(C)C)N2C(=O)c3ccccc3C2=O)c(C)c1 (stereo not drawn) | 12%
Cc1cc([N+](=O)[O-])ccc1NC(=O)c1c(C)c(C)c(C)c(C)c1C | 10%
CCc1c(C)sc(NC(=O)c2ccncc2)c1C(=O)OC | 73% (active)
CCC(=O)Nc1ccc(NC(=S)NC(=O)c2cccc(F)c2)cc1 | 11%
COc1ccc(C(=O)COC(=O)c2ccc(N3C(=O)C4C5C=CC(C6CC56)C4C3=O)cc2)cc1 (stereo not drawn) | 9%
COc1ccc(C=Nc2ccc(Cl)c(Cl)c2)c2ccccc12 | 32%
O=C(Nc1ccc(F)cc1)Nc1nnc(CSCc2ccccc2Cl)s1 | 23%
O=C1NC(=S)N/C1=C\c1ccc(-c2cc([N+](=O)[O-])ccc2O)o1 | 29%
O=S(NC1CCCCC1)C12CC3CC(CC(C3)C1)C2 (stereo not drawn) | 2%
CCOCCOC(=O)C1=C(C)NC2=C(C(=O)CCC2)C1c1ccc(CC)cc1 (stereo not drawn) | 12%
COc1ccc(-c2nc3cc(NC(=O)c4ccc(C)c([N+](=O)[O-])c4)ccc3o2)cc1OC | 3%
O=C1OC(c2ccccc2)=C/C1=C\c1c(Cl)cccc1Cl | 50% (active)
Oc1ccccc1-c1nc(-c2ccccc2)c(-c2cccs2)[nH]1 | 12%
Cc1ccccc1NC(=O)c1cc(S(=O)(=O)Nc2ccc(Br)cc2)ccc1Cl | 10%
O=Cc1ccc(OCc2ccc([N+](=O)[O-])cc2)cc1 | 16%
Cc1cccc2c1[nH]c1nc(N/N=C\c3ccc(O)c(O)c3)nnc12 | 54% (active)
Nc1ccc[n+](CC(=O)c2ccccc2)c1 | 2%
